From PubChem BioAssay (Tox21) come the findings set out here.

Each structure is given as a SMILES string. Values joined by “and” are separate entries in the source; they are usually repeats but may differ in a detail not shown here. Equal values may be shown once. Records with an inconclusive call do not appear. A structure can be active in one record and inactive in another. Active and inactive are the calls of the source. No rule for the calls is given here.
% is scaled to controls: 0 for no effect and ±100 for the full control effect; potency is read from the fitted curve at half-maximal effect.

This test in a line: qHTS assay to identify small molecule antagonists of the estrogen related receptor signaling pathway with the pleiotropic PPARgamma coactivator (PGC) from Tox21 10K library (AID 1224841). Also: actives are mostly falling curves and most rising ones were filed inactive; nearly all actives have a fitted effect of over 50% in size. The note with it: PGC/ERR reporter cell line, ONE-Glo luciferase, 18 h; series mostly up to 92.4 µM; activity, negative = inhibition: at the top concentration. In short, it runs like this: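 Each well held 2,000 PGC/ERR cells, pre-incubated six hours (37 C, 5% CO2). Test substances in DMSO were added by pin tool and left for 18 h at 37 C before luciferase detection by One-Glo.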
In general terms: qHTS replaces the single test concentration by a dilution series.
Turning to `NC(N)=Nc1nc(CSCC/C(N)=N/S(N)(=O)=O)cs1`, the Potency entry is “inactive”.

On to `CCN1CCCC1CNC(=O)c1cc(S(=O)(=O)CC)c(N)cc1OC` (stereo not drawn), for which the “activity, negative = inhibition” value is 13% [at 42.5 µM] (inactive). Regarding `OCC(CO)N[C@H]1C[C@](O)(CO)[C@@H](O)[C@H](O)[C@H]1O`, the “activity, negative = inhibition” value is 1.85% [at 42.5 µM] (inactive). On to `CC1COC(=O)O1` (stereo not drawn), for which the Potency result is “inactive”. Still for that read-out and setting: to `c1cc(C(c2ccc(OCC3CO3)cc2)C(c2ccc(OCC3CO3)cc2)c2ccc(OCC3CO3)cc2)ccc1OCC1CO1` (stereo not drawn) belongs 79.8 µM (active) and inactive. With `NC(N)=NC(=O)Cc1c(Cl)cccc1Cl`, the “activity, negative = inhibition” value is 2.75% [at 42.5 µM] (inactive). Same read-out and setting: the result for `CCCC(=O)c1ccccc1` reads 3.09% (inactive). As to `C=C(C)C1CC=C(C)C(OC(C)=O)C1` (stereo not drawn), the Potency result is “inactive”.

Consider `CC(C)(C)NCC(O)COc1ccccc1OCC1CCCO1` (stereo not drawn), for which the “activity, negative = inhibition” value is -17% [at 42.5 µM] (inactive). For `COC(=O)[C@H]1[C@H]2C[C@@H]3c4[nH]c5cc(OC)ccc5c4CCN3C[C@H]2C[C@@H](OC(=O)c2cc(OC)c(OC)c(OC)c2)[C@@H]1OC`, the Potency is 43.2 µM (active) and 15.8 µM (active). As to `CCN(CC)C(=S)SSC(=S)N(CC)CC`, the Potency was 243 nM (active) and 366 nM (active). Same read-out and setting: the result for `CC(C)(C)c1ccc(O)c(C(C)(C)C)c1` reads 54.3 µM (active) and inactive. With `O=C(O)CCc1ccccc1`, the “activity, negative = inhibition” value is 1.98% (inactive). As to `OCCN1CCNCC1`, the Potency result was “inactive”.

Consider `CC(C)CCOC(=O)c1ccc(N(C)C)cc1`, for which the “activity, negative = inhibition” value was 167% [at 42.5 µM] (inactive).

As to `Cc1cc(C2(c3cc(C)c(O)cc3C)OS(=O)(=O)c3ccccc32)c(C)cc1O`, the Potency was 34.4 µM (active) and inactive. Consider `CCOC(=O)C(C)C(C)=O` (stereo not drawn), for which the “activity, negative = inhibition” value is -1.1% (inactive).

Turning to `O=C1CC2(CCCC2)CC(=O)N1CCCCN1CCN(c2ncccn2)CC1`, the Potency was 19.3 µM (active) and inactive.
